Test in all cases: PBM binding z-score (relative to random genomic background probes); higher = stronger binding; sequences stand for … in GC…GCGATTGACAGCGTAGAATGAAGG
Assay [1] concerns RARb homodimer (NR concentration 270 nM). Summed up: (§1)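 Binding z-scores take random background probes as their reference. They come from custom Agilent 4×180K protein-binding microarrays incubated 1 h with ligand-free nuclear receptor dimers, with antibodies against each partner (one per run) detecting binding. Scanned fluorescence was regression-normalized.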
Assay [2] deals with RARg:RXRa (NR concentration 270 nM, RXRa partner concentration 90 nM). Summed up:
as §1

Assay [3] relates to RARg homodimer (NR concentration 270 nM). An outline of the steps:
as §1

Assay [4] deals with RXRa DBDmut IVT, anti-RXR (DBD mutation: RXRa K156A/R161A, NR concentration 90 nM). An outline of the steps: as §1
Assay [5] concerns RXRa homodimer (NR concentration 180 nM). An outline of the steps: as §1
In assay [6] the test system is THRa:RXRa (NR concentration 90 nM, RXRa partner concentration 90 nM). An outline of the steps:
as §1

Assay [7] has as its system THRa homodimer (NR concentration 90 nM). Summed up:
as §1

Assay [8] has as its system VDR:RXRa (NR concentration 270 nM, RXRa partner concentration 90 nM). An outline of the steps:
as §1

The test system of assay [9] is VDR homodimer (NR concentration 270 nM). An outline of the steps: as §1

For the sequence CCGACCGGGGCATAAGGTTACCATAAGCCAGCCC, the PBM binding z-score in [1] is 2; in [2] it was 2.18; in assay [3], 1.62; in [4], -0.289; in assay [5] it was 1.68; in assay [6], 2.57. Further, the PBM binding z-score in assay [7] turned out to be 1.66; in assay [8], 0.666; in [9] it was 0.0101.

Take CAAACTAGGTCACCGGAGGGTCAAAGTCCGCATG: the PBM binding z-score in assay [1] turned out to be 5.26; in assay [2], 7.83; in assay [3] it was 6.79; in assay [4], 1.19; in assay [5], 5.89; in assay [6], 4.24. Moreover, the results for the PBM binding z-score in [7], in assay [8] and in [9] were 2.21, 5.82 and 2.78, respectively.

Turning to TTACCAAGCTGAAAGGTCGTTGATGCACGCCTTG, the PBM binding z-score in [1] is 1.45; in assay [2] it was 1.06; in [3] it was 0.528; in [4] it was -0.0422; in assay [5], 2.04; in assay [6] it was 0.936. In addition, the PBM binding z-score in assay [7] was -0.608; in assay [8], 1.07; in assay [9], 0.539.

As for ATCTCTAGGTAAGACGCAGTTCAGTGAAGAACGC, the PBM binding z-score in assay [1] was 0.117; in assay [2], 0.165; in assay [3], 0.097; in [4] it was 0.0393; in assay [5], -0.00227; in assay [6], 0.223. The PBM binding z-score in [7] is -0.325; in assay [8], 0.101; in assay [9], 0.544.

Take ATCTCTAGATAAAGTTCAGTGAAAGATCGATAGA: the PBM binding z-score in assay [1] came to 1.84; in assay [2], 1.4; in assay [3], 2.06; in assay [4], 0.839; in assay [5] it was 0.79; in assay [6] it was 0.243. Further, the PBM binding z-score was -0.14 in [7], 1.03 in assay [8] and 1.66 in [9].

On to CCGACTGGGGCAAGGTTACTATAACGCACAGCCA, for which the PBM binding z-score in [1] is 1.04; in assay [2], 0.944; in [3], 1.12; in assay [4] it was -0.108; in [5], 0.985; in assay [6] it was 0.939. Also, the PBM binding z-score in assay [7] was 0.2; in [8], 0.0885; in assay [9], 0.00113.

Regarding CCTAGCAGGCCAATCTTGGTCACTCAAGGCTTGA, the PBM binding z-score in assay [1] is 0.0668; in assay [2], -0.196; in assay [3], 0.118; in assay [4] it was -0.0196; in [5], -0.417; in assay [6], 0.909. The results for the PBM binding z-score in assay [7], in [8] and in [9] were -0.83, -0.601 and -0.655, respectively.

CAAACTAGGTCAAGGTGAAAGTCGGTTTGTGCCA: the PBM binding z-score stood at 3.45 in assay [1]; 3.81 in assay [2]; 4.95 in [3]; 1.61 in assay [4]; 2.82 in [5]; 3.49 in assay [6]. For the same sequence, the PBM binding z-score in assay [7] was 2.52; in assay [8], 2.1; in assay [9], 0.978.

With GCTTGTAGATCAAGGTAAAGAAAGACTAAGCTAA, the PBM binding z-score is -0.851 in assay [1]; -0.145 in assay [2]; -0.335 in assay [3]; -0.256 in assay [4]; -0.197 in assay [5]; 0.48 in assay [6]. In addition, the figures for the PBM binding z-score in [7], in assay [8] and in [9] were -0.807, -0.118 and -0.505, respectively.

For the sequence ATCTCTAGGTAACGTTCAGTGAAAGATCGATAGA, the PBM binding z-score in [1] stood at 0.194; in assay [2], 0.535; in assay [3], 0.638; in assay [4], 0.201; in assay [5], 0.277; in assay [6] it was 0.969. Besides, the PBM binding z-score in assay [7] is 0.455; in [8] it was 0.101; in assay [9] it was -0.197.

For AGAATGAGGTTAAGGTCAGGGAAACAGAATACAT, the PBM binding z-score in assay [1] was 4.1; in [2], 4.97; in assay [3], 4.67; in assay [4], 1.43; in assay [5], 4.93; in assay [6], 4.39. Further, the PBM binding z-score in [7] was 4.62; in assay [8] it was 3.82; in [9], 2.36.

Consider TCATGTAGGTAAACAGGTGAAAGTCCGTAAGTTA, for which the PBM binding z-score in assay [1] stood at 0.722; in [2], 0.133; in assay [3], 0.0838; in [4] it was 0.975; in assay [5] it was 0.516; in assay [6] it was 0.578. The PBM binding z-score in assay [7] was 0.226; in [8] it was 0.613; in assay [9], -0.0362.

As for TTGAGTAGGTTAGGGGCATTCAGAATGGCGTCGA, the PBM binding z-score came to 1.7 in [1]; 0.491 in assay [2]; 0.689 in [3]; 0.378 in assay [4]; 0.569 in [5]; 1.14 in assay [6]. Besides, the PBM binding z-score was 1.29 in assay [7], 0.889 in assay [8] and 1.51 in assay [9].

For the sequence TCGAGTAGGTAACCAATGGGGCATTCAGCTTTCT, the PBM binding z-score in [1] is -0.0946; in assay [2] it was -0.146; in [3], -0.427; in [4], 0.00393; in assay [5], 0.0647; in assay [6] it was 0.124. In addition, the PBM binding z-score in [7] was -0.752; in assay [8] it was -0.172; in assay [9], -0.729.

In the case of TTACCAAGGTGAAGGTAGTTGATCCCTCTGTAGA, the PBM binding z-score was 0.8 in assay [1]; 0.328 in assay [2]; 0.323 in assay [3]; -0.443 in assay [4]; 0.761 in assay [5]; 1.84 in assay [6]. Also, the PBM binding z-score in [7] is 0.575; in [8], 0.0573; in assay [9], -0.396.

Regarding ATGTCTAGGTAACCAAGTTCAGTGAATGCCGAAC, the PBM binding z-score in assay [1] came to 1.34; in assay [2], 0.808; in assay [3] it was 0.759; in assay [4] it was 0.268; in [5], 0.737; in assay [6], 1.42. In addition, the PBM binding z-score in assay [7] turned out to be 0.382; in assay [8], 3.97; in assay [9], 2.08.

Values taken from the supplement of paper PMC6555819.
